PubChem BioAssay (NCATS)
Results filed as inconclusive are left out. The source made the active and inactive calls. Unless noted, calls come from the whole dose curve; as a rule, active = well fitted inhibition curve with a large enough effect; inconclusive = small, poorly fitted or top-dose-only effect; inactive = no such curve, though single readings can be large or run the other way.

Assay: Counterscreen qHTS for small molecule stabilizers of the endoplasmic reticulum resident proteome: GLuc-NoTag assay (AID 1508627); note: potency is the fitted concentration of half-maximal effect;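 for activity change, negative = inhibition: 0% = thapsigargin alone and -100% = DMSO vehicle control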
Conditions: Gaussia luciferase NoTag secretion counterscreen, luminescence, thapsigargin 100 nM for final 4 h; series mostly up to 76.4 µM; activity change, negative = inhibition: at the top concentration
In short: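 Secreted GLuc lacking the SERCaMP modification is measured in SH-SY5Y cells exposed to compound for 19 h and then to thapsigargin (100 nM, 4 h) to deplete ER calcium; hits retested at 11 concentrations, up to 76.6 uM.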
In the case of `C=C[C@H]1CN2CC[C@H]1C[C@@H]2[C@@H](O)c1ccnc2ccc(OC)cc12`, the “activity change, negative = inhibition” value is reported as -21.9% (inactive).
With `O=C1OC2(c3ccccc31)c1cc(Br)c(O)c(Br)c1Oc1c2cc(Br)c(O)c1Br` the “activity change, negative = inhibition” value was -16.2% (inactive).
In the case of `CN1CCN(C2=Nc3cc(F)ccc3Cc3ccccc32)CC1`, the Potency is reported as 28.2 µM (active).

Assay: Primary qHTS for small molecule stabilizers of the endoplasmic reticulum resident proteome: Secreted ER Calcium Modulated Protein (SERCaMP) assay (AID 1508630); note: % is set by controls: 0 for no effect and ±100 for the full control effect
Conditions: SH-SY5Y GLuc-SERCaMP (Gaussia luciferase released on ER calcium loss) secretion, thapsigargin, luminescence; series mostly up to 38.4 µM; activity change, negative = inhibition: at the top concentration
In short: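 The SH-SY5Y reporter protocol was run at 3 concentrations up to 38.3 uM (primary) or 11 concentrations (follow-up): 16 h compound, 100 nM thapsigargin for 4 h, then extracellular luciferase luminescence.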
For `O=C1C(CCS(=O)c2ccccc2)C(=O)N(c2ccccc2)N1c1ccccc1` (stereo unspecified), the “activity change, negative = inhibition” value was 2.75% (inactive).
In the case of `CNCCCCOc1ccccc1Cc1ccccc1`, the Potency is reported as “inactive”.
With `CC[C@H](c1ccc(O)cc1)[C@@H](CC)c1ccc(O)cc1` the “activity change, negative = inhibition” value was -9.76% (inactive).
In the case of `Cc1c(-c2ccccc2)oc2c(C(=O)OCCN3CCCCC3)cccc2c1=O`, the “activity change, negative = inhibition” value is reported as 64% (inactive).
With `C#C[C@]1(O)CC[C@H]2[C@@H]3CCC4=Cc5oncc5C[C@]4(C)[C@H]3CC[C@@]21C` the “activity change, negative = inhibition” value was -5.27% (inactive).
With `CC(=O)OCC(=O)[C@H]1CC[C@H]2[C@@H]3CCC4=CC(=O)CC[C@]4(C)[C@H]3CC[C@]12C` the “activity change, negative = inhibition” value was 33.8% (inactive).
In the case of `CCCCCCCCCCCCCC[N+](C)(C)Cc1ccccc1`, the “activity change, negative = inhibition” value is reported as 15.1% (inactive).
In the case of `CC1=C(C(=O)O)N2C(=O)[C@@H](NC(=O)[C@H](N)c3ccccc3)[C@H]2SC1`, the “activity change, negative = inhibition” value is reported as -22.6% (inactive).
In the case of `C#C[C@]1(OC(C)=O)CC[C@H]2[C@@H]3CCC4=C/C(=N/O)CC[C@@H]4[C@H]3CC[C@@]21CC`, the “activity change, negative = inhibition” value is reported as 11.4% (inactive).
In the case of `NS(=O)(=O)c1cc2c(cc1Cl)NC(CC1CCCC1)NS2(=O)=O` (stereo unspecified), the “activity change, negative = inhibition” value is reported as -22.9% (inactive).
In the case of `CCN(CC)CCNc1ccc(CO)c2sc3ccccc3c(=O)c12`, the “activity change, negative = inhibition” value is reported as 107% (inactive).
In the case of `NC(N)=NN=C(/C=C/c1ccc([N+](=O)[O-])o1)/C=C/c1ccc([N+](=O)[O-])o1`, the “activity change, negative = inhibition” value is reported as 301% (inactive).
For `O=C(O)CCNC(=O)c1ccccc1`, the “activity change, negative = inhibition” value was -16.9% (inactive).
For `CCN(CC)CCOc1ccccc1C(=O)CCc1ccccc1`, the “activity change, negative = inhibition” value was -23% (inactive).
For `COc1ccc(C(=O)c2ccccc2O)c(O)c1`, the “activity change, negative = inhibition” value was -13.3% (inactive).
With `NC(=O)n1c(O)c(C(=O)c2cccs2)c2cc(Cl)ccc21` the Potency was “inactive”.
For `CC(=O)O[C@]1(C(C)=O)CC[C@H]2[C@@H]3C=C(Cl)C4=CC(=O)CC[C@]4(C)[C@H]3CC[C@@]21C`, the “activity change, negative = inhibition” value was -4.32% (inactive).
In the case of `NCCNc1cccc2ccccc12`, the “activity change, negative = inhibition” value is reported as -11.2% (inactive).

Assay: A High-Content qHTS Against Drug Library for the Identification of Small Molecules that Inhibit DYT1 Early Onset Primary Dystonia-Associated Cell Pathology (AID 1645839; calls by dose curve; note: potency is the fitted concentration of half-maximal effect)
Conditions: HEK293 Flp-In EGFP-delE TorsinA, punctate imaging, 48 h; series mostly up to 46.1 µM; % pathology change, negative = correction: at the top concentration
In short: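 Induced EGFP-delE TorsinA cells are imaged after 48 h of compound treatment. Punctate fusion-protein distribution gives the %pathology value, while nuclei counts flag toxicity. Wild-type EGFP-hTOR1A cells define the normal pattern.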
In the case of `C=C[C@H]1CN2CC[C@H]1C[C@@H]2[C@@H](O)c1ccnc2ccc(OC)cc12`, the “% pathology change, negative = correction” value (from here on “% pathology change”) is reported as -15.2% (inactive).
With `O=C1C(CCS(=O)c2ccccc2)C(=O)N(c2ccccc2)N1c1ccccc1` (stereo unspecified) the “% pathology change” value was 3.92% (inactive).
With `Cc1c(-c2ccccc2)oc2c(C(=O)OCCN3CCCCC3)cccc2c1=O` the “% pathology change” value was 5.63% (inactive).
With `Cc1cn([C@H]2C[C@H](F)[C@@H](CO)O2)c(=O)[nH]c1=O` the “% pathology change” value was 14.1% (inactive).
In the case of `O=C(Nc1ncc([N+](=O)[O-])s1)c1cccs1`, the “% pathology change” value is reported as 0.265% (inactive).
For `CC(=O)OCC(=O)[C@H]1CC[C@H]2[C@@H]3CCC4=CC(=O)CC[C@]4(C)[C@H]3CC[C@]12C`, the “% pathology change” value was 31% (inactive).
With `CCC(Cc1c(I)cc(I)c(N)c1I)C(=O)O` (stereo unspecified) the “% pathology change” value was 9.68% (inactive).
In the case of `CC1=C(C(=O)O)N2C(=O)[C@@H](NC(=O)[C@H](N)c3ccccc3)[C@H]2SC1`, the “% pathology change” value is reported as 6.19% (inactive).
For `CCCCN=C(N)N=C(N)N`, the “% pathology change” value was -2.76% (inactive).
With `NS(=O)(=O)c1cc2c(cc1Cl)NC(CC1CCCC1)NS2(=O)=O` (stereo unspecified) the “% pathology change” value was -18.4% (inactive).
With `CCCN(CCC)S(=O)(=O)c1ccc(C(=O)O)cc1` the “% pathology change” value was 1.14% (inactive).
In the case of `CCCCC(CC)COC(=O)/C=C/c1ccc(OC)cc1` (stereo unspecified), the “% pathology change” value is reported as 6.68% (inactive).
In the case of `NC(N)=NN=C(/C=C/c1ccc([N+](=O)[O-])o1)/C=C/c1ccc([N+](=O)[O-])o1`, the Potency is reported as 1 µM (active).
With `C[C@@H](O)[C@H]1C(=O)N2C(C(=O)O)=C([C@H]3CCCO3)S[C@H]12` the “% pathology change” value was -0.992% (inactive).
With `O=C(O)CCNC(=O)c1ccccc1` the “% pathology change” value was 0.335% (inactive).
In the case of `COc1ccc(C(=O)c2ccccc2O)c(O)c1`, the “% pathology change” value is reported as -22.2% (inactive).
With `CN1CCN(C2=Nc3cc(F)ccc3Cc3ccccc32)CC1` the “% pathology change” value was -2.49% (inactive).
In the case of `O=C1c2cccc3c2[C@H](CCC3)CN1[C@@H]1CN2CCC1CC2`, the “% pathology change” value is reported as -12.2% (inactive).
In the case of `CC(=O)O[C@]1(C(C)=O)CC[C@H]2[C@@H]3C=C(Cl)C4=CC(=O)CC[C@]4(C)[C@H]3CC[C@@]21C`, the “% pathology change” value is reported as 1.29% (inactive).
With `NCCNc1cccc2ccccc12` the “% pathology change” value was -21.2% (inactive).
